Where “and” joins values, the source holds several entries; their conditions need not be identical. Equal entries are not always repeated. Records with an inconclusive call do not appear. Calls of active or inactive are those of the source. Unless noted, calls come from the whole dose curve; as a rule, active = well fitted curve in the direction sought with a large enough effect in the repeat runs; inconclusive = weak or mixed curves; inactive = no such curve, though single readings can be large; an effect the other way counts as inactive or inconclusive.
Tests used:
[1] = target: Thyrotropin receptor (Homo sapiens) (UniProt P16473); assay: qHTS assay to identify small molecule agonists of the thyroid stimulating hormone receptor (TSHR) signaling pathway (AID 1224843; calls by dose curve; note: nearly all actives have a fitted effect of over 45% in size)
Sequence of Thyrotropin receptor (Homo sapiens) (P16473 whole entry, looked up): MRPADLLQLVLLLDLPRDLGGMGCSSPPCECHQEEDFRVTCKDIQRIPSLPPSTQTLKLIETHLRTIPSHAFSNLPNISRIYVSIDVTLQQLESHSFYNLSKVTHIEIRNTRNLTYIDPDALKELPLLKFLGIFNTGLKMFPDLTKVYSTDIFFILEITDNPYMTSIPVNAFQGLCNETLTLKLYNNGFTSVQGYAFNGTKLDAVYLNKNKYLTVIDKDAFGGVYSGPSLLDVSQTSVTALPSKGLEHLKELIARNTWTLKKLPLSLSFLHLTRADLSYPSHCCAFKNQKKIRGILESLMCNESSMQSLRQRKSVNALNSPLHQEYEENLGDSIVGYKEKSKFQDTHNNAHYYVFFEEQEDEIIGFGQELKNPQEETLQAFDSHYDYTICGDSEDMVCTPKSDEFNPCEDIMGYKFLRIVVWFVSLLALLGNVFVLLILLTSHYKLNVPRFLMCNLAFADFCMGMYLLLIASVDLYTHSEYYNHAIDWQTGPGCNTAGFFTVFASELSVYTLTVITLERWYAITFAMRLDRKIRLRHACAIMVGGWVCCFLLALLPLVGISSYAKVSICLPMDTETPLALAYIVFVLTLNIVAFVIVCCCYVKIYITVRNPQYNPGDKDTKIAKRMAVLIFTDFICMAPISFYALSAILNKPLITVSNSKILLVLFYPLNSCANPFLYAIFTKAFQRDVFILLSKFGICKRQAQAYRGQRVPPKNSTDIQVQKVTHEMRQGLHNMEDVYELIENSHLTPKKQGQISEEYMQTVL
Summary of the method: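 Cell line HEK293 with TSHR; density 800/well. Exposure 30 min RT. Readout HTRF cAMP (cAMP-d2/anti-cAMP-cryptate), 1 h RT before reading.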

[2] = qHTS assay to identify small molecule agonists of the hypoxia (HIF-1) signaling pathway - cell viability counter screen (AID 1224844; calls by dose curve; note: nearly all actives have a fitted effect of over 50% in size)
Summary of the method: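 ME-180 HRE-bla cells, 2,000/well, 0.5% dialyzed FBS; 5 hr settle, 17 hr compound at 37C/5% CO2; CCF4-AM reporter read first, then CellTiter-Glo luminescence after 30 min RT.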

[3] = qHTS assay to identify small molecule agonists of H2AX (AID 1224845; active = well fitted activation curve with a large enough effect in the signal ratio in the repeat runs, not every such curve was filed as active; the % refers to the signal ratio)
Summary of the method: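 Wild-type CHO-K1 cells plated overnight, then exposed 3 hr at 37C to compounds at 15 concentrations (0.76% DMSO). Lysed, then HTRF anti-pH2AX(S139)-cryptate/anti-H2AX-d2 detection after 24 hr at room temperature; emissions 665 and 620 nm.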

[4] = qHTS assay to identify small molecule agonists of the hypoxia (HIF-1) signaling pathway (AID 1224846; active = well fitted activation curve with a large enough effect in the signal ratio in the repeat runs, not every such curve was filed as active; the % refers to the signal ratio)
Summary of the method: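 Cell line: CellSensor HRE-bla ME-180; 2,000 cells/well; 0.5% dialyzed FBS; 5 h preincubation; DMSO compound pin transfer; 17 h, 37C, 5% CO2; CCF4-AM added; bla FRET signal scored for activation.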

[5] = qHTS assay to identify small molecule agonists of H2AX - cell viability counter screen (AID 1224847; calls by dose curve; note: top concentration of the series differs between compounds; nearly all actives have a fitted effect of over 30% in size)
Summary of the method: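 CHO-K1 cells plated overnight at 37C, then exposed 3 h at 37C to compounds at 15 concentrations (0.76% DMSO final). Viability by CellTiter-Glo luminescence after 30 min at room temperature.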

[6] = qHTS RealTime-Glo MT Cell Viability Assay in HepG2 cells - 24 hour (AID 1224867); note: nearly all actives have a fitted effect of over 50% in size
Summary of the method: (§1)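 qHTS, HepG2, 600 cells/well, RealTime-Glo (NanoLuc + prosubstrate) added with cells; 5 h preincubation; DMSO compound addition; 37 C; luminescence at 0/8/16/24/32/40 h.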

[7] = qHTS RealTime-Glo MT Cell Viability Assay in HEK293 cells - 32 hour (AID 1224868); note: top concentration of the series differs between compounds; nearly all actives have a fitted effect of over 50% in size
Summary of the method: (§2)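 Assay medium contained NanoLuc luciferase plus cell-permeant prosubstrate, added with HEK293 cells at 600 cells/well. After 5 h at 37 C/5% CO2 compounds were added; plates stayed at 37 C for 40 h with serial luminescence reads.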

[8] = A CellTox Green Cytotoxicity Assay to monitor cytotoxicity in HEK293 cells - 0 hour (AID 1224869); note: nearly all actives have a fitted effect of over 50% in size
Summary of the method: (§3)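 Nonlytic real-time cytotoxicity: HEK293 + CellTox Green reagent plated, 5 h preincubation, pintool compound addition (23 nL in DMSO), 37 C for 40 h, fluorescence measured at successive time points.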

[9] = A CellTox Green Cytotoxicity Assay to monitor cytotoxicity in HEK293 cells - 40 hour (AID 1224871); note: nearly all actives have a fitted effect of over 45% in size
Summary of the method: as §3

[10] = qHTS RealTime-Glo MT Cell Viability Assay in HEK293 cells - 16 hour (AID 1224872)
Summary of the method: as §2

[11] = qHTS RealTime-Glo MT Cell Viability Assay in HepG2 cells - 8 hour (AID 1224873); note: nearly all actives have a fitted effect of over 55% in size
Summary of the method: (§4)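 HepG2 cells mixed with RealTime-Glo MT reagents (NanoLuc plus cell-permeant prosubstrate) were seeded at 600 cells/well, incubated 5 h at 37 C/5% CO2, then pinned with compounds in DMSO; nonlytic luminescence tracked viability during 40 h treatment.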

[12] = qHTS RealTime-Glo MT Cell Viability Assay in HEK293 cells - 40 hour (AID 1224874); conditions: RealTime-Glo luminescence; max response: stronger effect = lower value; note: nearly all actives have a fitted effect of over 50% in size
Summary of the method: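 Cells were seeded together with NanoLuc luciferase and a prosubstrate that viable cells reduce to a luciferase substrate. After a 5 h incubation at 37 C/5% CO2, compounds were added and luminescence was measured repeatedly during 40 h of treatment.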

[13] = A CellTox Green Cytotoxicity Assay to monitor cytotoxicity in HEK293 cells - 24 hour (AID 1224875); note: series mostly up to about 77 µM; nearly all actives have a fitted effect of over 45% in size
Summary of the method: as §3

[14] = A CellTox Green Cytotoxicity Assay to monitor cytotoxicity in HepG2 cells - 16 hour (AID 1224876); note: nearly all actives have a fitted effect of over 45% in size
Summary of the method: (§5)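 Read-out is fluorescence of a cyanine dye excluded from live cells that stains DNA of dead HepG2 cells, with signal proportional to cytotoxicity. Plates were read at 0, 8, 16, 24, 32 and 40 h after compound addition.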

[15] = qHTS RealTime-Glo MT Cell Viability Assay in HepG2 cells - 32 hour (AID 1224877); note: nearly all actives have a fitted effect of over 55% in size
Summary of the method: as §1

[16] = A CellTox Green Cytotoxicity Assay to monitor cytotoxicity in HepG2 cells - 24 hour (AID 1224878); note: nearly all actives have a fitted effect of over 45% in size
Summary of the method: as §5

[17] = A CellTox Green Cytotoxicity Assay to monitor cytotoxicity in HepG2 cells - 40 hour (AID 1224879); note: nearly all actives have a fitted effect of over 40% in size
Summary of the method: as §5

[18] = qHTS assay to identify small molecule antagonists of the estrogen related receptor (ERR) signaling pathway from Tox21 library (AID 1224848); note: nearly all actives have a fitted effect of over 50% in size
Summary of the method: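 Screening used an ERR reporter line supplied by NTP, exposed for 18 h at 37 C to library compounds delivered in DMSO. Signal was luciferase luminescence developed with ONE-Glo at room temperature for 30 min.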

[19] = qHTS assay to identify small molecule agonists of the estrogen related receptor (ERR) signaling pathway from Tox21 library (AID 1224849; calls by dose curve; note: nearly all actives have a fitted effect of over 15% in size)
Summary of the method: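 ERR cells, 6 h pre-incubation 37 C/5% CO2; cpd in DMSO pinned; 18 h 37 C; ONE-Glo added, 30 min RT; luminescence read. Agonist mode, qHTS.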

[20] = qHTS RealTime-Glo MT Cell Viability Assay in HepG2 cells - 40 hour (AID 1224870); note: nearly all actives have a fitted effect of over 50% in size
Summary of the method: as §4
% is set by controls: 0 for no effect and ±100 for the full control effect.

C[Si]1(C)O[Si](C)(C)O[Si](C)(C)O[Si](C)(C)O1
inactive: outcome [1] | outcome [2] | outcome [3] | outcome [4] | outcome [5] | Potency [6] | Potency [7] | outcome [8] | Potency [9] | Potency [10] | Potency [11] | max response [12] 3.24% and 9.03% | Potency [13] | outcome [14] | outcome [15] | Potency [16] | Potency [17]

Brc1ccc(Br)c(Br)c1
inactive: outcome [1] | outcome [2] | outcome [3] | outcome [4] | outcome [5] | Potency [6] | Potency [7] | outcome [8] | Potency [10] | Potency [11] | max response [12] -6.36% and -22.4% | outcome [14] | outcome [15] | Potency [16] | Potency [17]

CC(=O)OCc1ccco1
inactive: outcome [1] | outcome [2] | outcome [3] | outcome [4] | outcome [18] | outcome [19] | Potency [6] | Potency [7] | outcome [8] | outcome [20] | Potency [9] | Potency [10] | Potency [11] | max response [12] 3.13% and 20% | Potency [13] | outcome [14] | outcome [15] | Potency [16] | Potency [17]

N#Cc1ccccc1
inactive: outcome [1] | outcome [2] | outcome [3] | outcome [4] | outcome [18] | outcome [19] | Potency [6] | Potency [7] | outcome [8] | outcome [20] | Potency [9] | Potency [10] | Potency [11] | max response [12] 6.77% and 3.17% | Potency [13] | outcome [14] | outcome [15] | Potency [16] | Potency [17]

N[C@H](Cc1c[nH]c2ccccc12)C(=O)O
inactive: outcome [1] | outcome [2] | outcome [3] | outcome [4] | outcome [5] | Potency [6] | Potency [7] | outcome [8] | Potency [9] | Potency [10] | Potency [11] | max response [12] 20.7% and 3.97% | Potency [13] | outcome [14] | outcome [15] | Potency [16] | Potency [17]

OCc1ccccc1
inactive: outcome [1] | outcome [2] | outcome [3] | outcome [4] | outcome [18] | outcome [19] | Potency [6] | Potency [7] | outcome [8] | outcome [20] | Potency [9] | Potency [10] | Potency [11] | max response [12] -3.29% and 13.4% | Potency [13] | outcome [14] | outcome [15] | Potency [16] | Potency [17]

COC(=O)c1cccnc1
inactive: outcome [1] | outcome [2] | outcome [3] | outcome [4] | outcome [18] | outcome [19] | Potency [6] | Potency [7] | outcome [8] | outcome [20] | Potency [9] | Potency [10] | Potency [11] | max response [12] 0.779% and 5.01% | Potency [13] | outcome [14] | outcome [15] | Potency [16] | Potency [17]

COC(=O)CCCC(=O)OC
inactive: outcome [1] | outcome [2] | outcome [3] | outcome [4] | Potency [6] | Potency [7] | outcome [8] | outcome [20] | Potency [9] | Potency [10] | Potency [11] | max response [12] 4.51% and 15.2% | Potency [13] | outcome [14] | outcome [15] | Potency [16] | Potency [17]

CC(C)CC(C)O (stereo unspecified)
inactive: outcome [1] | outcome [2] | outcome [3] | outcome [4] | Potency [6] | Potency [7] | outcome [8] | outcome [20] | Potency [9] | Potency [10] | Potency [11] | max response [12] 6.34% and 7.03% | Potency [13] | outcome [14] | outcome [15] | Potency [16] | Potency [17]

CC(=O)c1ccc(O)cc1
inactive: outcome [1] | outcome [2] | outcome [3] | outcome [4] | outcome [5] | Potency [6] | Potency [7] | outcome [8] | Potency [9] | Potency [10] | Potency [11] | max response [12] 0.924% and -3% | Potency [13] | outcome [14] | outcome [15] | Potency [16] | Potency [17]

CC1(C)CC(N)CC(C)(CN)C1 (stereo unspecified)
inactive: outcome [1] | outcome [2] | outcome [3] | outcome [4] | outcome [5] | Potency [6] | Potency [7] | outcome [8] | Potency [9] | Potency [10] | Potency [11] | max response [12] -9.67% and 2.41% | Potency [13] | outcome [14] | outcome [15] | Potency [16] | Potency [17]

C[C@]12CC[C@@H]3c4ccc(O)cc4CC[C@H]3[C@@H]1C[C@@H](O)[C@@H]2O
inactive: outcome [1] | outcome [2] | outcome [3] | outcome [4] | outcome [5] | Potency [6] | Potency [7] | outcome [8] | Potency [9] | Potency [10] | Potency [11] | max response [12] -25.2% | Potency [13] | outcome [14] | outcome [15] | Potency [16] | Potency [17]

COc1ccc(OC)cc1
inactive: outcome [1] | outcome [2] | outcome [3] | outcome [4] | outcome [18] | outcome [19] | Potency [6] | Potency [7] | outcome [8] | outcome [20] | Potency [9] | Potency [10] | Potency [11] | max response [12] 5.27% and 14.7% | Potency [13] | outcome [14] | outcome [15] | Potency [16] | Potency [17]

C=Cc1ccc(C)cc1
inactive: outcome [1] | outcome [2] | outcome [3] | outcome [4] | outcome [5] | Potency [6] | Potency [7] | outcome [8] | Potency [9] | Potency [10] | Potency [11] | max response [12] -4.48% and 7.7% | Potency [13] | outcome [14] | outcome [15] | Potency [16] | Potency [17]
